Results taken from PubChem BioAssay AID1671463 (Sanford-Burnham Center for Chemical Genomics, 2021).
In all, about 370,000 compounds went through this assay and about 520 (0.14%) were called active. This is one part of a sample in which actives are shown more often than they occur. A number with no mark means an inactive call. Cut-off read from the data, not from the text of the source: active = activation above about 40%; inactive = the rest.

The compounds below were run against Atrial natriuretic peptide receptor 1 (Homo sapiens) (UniProt P16066) (assay: GC-A stimulated cGMP production enhancers – HEK293 GC-A cells, cGMP TR-FRET, EC30 ANP, primary screen (AID 1671463)). Conditions: at 10 µM, hits give high values, 0% at EC30 ANP, 100% saturating ANP.
Sequence of Atrial natriuretic peptide receptor 1 (Homo sapiens) (P16066 whole entry, looked up): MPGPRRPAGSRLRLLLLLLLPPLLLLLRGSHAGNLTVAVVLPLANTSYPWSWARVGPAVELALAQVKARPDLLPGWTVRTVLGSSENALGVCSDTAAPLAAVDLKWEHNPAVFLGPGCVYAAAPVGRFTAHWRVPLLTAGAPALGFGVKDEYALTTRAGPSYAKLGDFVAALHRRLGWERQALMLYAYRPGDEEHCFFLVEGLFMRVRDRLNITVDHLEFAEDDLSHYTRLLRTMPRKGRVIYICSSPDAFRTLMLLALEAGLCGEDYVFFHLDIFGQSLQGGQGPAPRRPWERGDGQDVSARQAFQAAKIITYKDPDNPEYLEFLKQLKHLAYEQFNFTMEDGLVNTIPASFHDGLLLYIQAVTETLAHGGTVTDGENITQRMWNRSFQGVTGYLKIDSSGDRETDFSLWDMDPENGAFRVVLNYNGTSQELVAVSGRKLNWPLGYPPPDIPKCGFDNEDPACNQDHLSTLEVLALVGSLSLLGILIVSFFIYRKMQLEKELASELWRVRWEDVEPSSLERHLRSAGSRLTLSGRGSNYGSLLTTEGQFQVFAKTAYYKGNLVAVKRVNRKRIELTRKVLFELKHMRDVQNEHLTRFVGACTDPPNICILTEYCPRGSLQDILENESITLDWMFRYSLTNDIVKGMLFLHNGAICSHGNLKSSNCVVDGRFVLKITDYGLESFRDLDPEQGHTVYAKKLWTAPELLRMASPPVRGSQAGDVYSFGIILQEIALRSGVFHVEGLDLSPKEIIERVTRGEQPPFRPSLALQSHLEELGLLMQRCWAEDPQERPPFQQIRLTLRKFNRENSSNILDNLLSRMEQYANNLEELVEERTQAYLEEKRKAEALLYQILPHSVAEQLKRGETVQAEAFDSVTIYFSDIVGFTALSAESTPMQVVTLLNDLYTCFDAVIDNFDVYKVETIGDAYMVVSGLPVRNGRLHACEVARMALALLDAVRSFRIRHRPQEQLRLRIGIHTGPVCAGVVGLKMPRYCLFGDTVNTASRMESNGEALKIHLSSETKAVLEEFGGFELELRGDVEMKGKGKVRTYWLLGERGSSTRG

| SMILES | activation |
| --- | --- |
| O=C1/C(=C\c2ccc([N+](=O)[O-])cc2)CS(=O)(=O)C/C1=C/c1ccc([N+](=O)[O-])cc1 | 43.4% (active) |
| CCn1nc(C(=O)NNC(=O)C2CSC3(C)CCC(=O)N23)c2ccccc2c1=O (stereo unspecified) | -1.32% |
| CC(C)CCSc1ncnc2c1oc1nc3c(cc12)COC(C)(C)C3 | -1.1% |
| CCOc1cc(/C=N/O)ccc1OCc1ccccc1F | -0.44% |
| C[C@@H](Nc1nc(-c2ccccc2)nc2c1oc1ccccc12)C(=O)O | -3.4% |
| Fc1ccc(Nc2nnns2)cc1 | 3.58% |
| CC1(C)CC(=O)c2cnc3nc4ccccc4n3c2C1 | 1.08% |
| Cc1ccc(S(=O)(=O)NNC(=S)NC(C)(C)C)cc1 | 4.04% |
| Cc1cccc(C(=O)Nc2ccccc2-c2nnn(CC(=O)Nc3ccc4c(c3)OCCO4)n2)c1 | -13.7% |
| C[C@H](NS(=O)(=O)c1ccc(Cl)cc1)C(=O)OCC(=O)N1CCOCC1 | 7.01% |
| O=C(Nc1cccc(Br)c1)C1CC(=O)N(C2CCCC2)C1 (stereo unspecified) | 0.08% |
| Cc1ccn(-c2cccc(-n3ccc(C)n3)n2)n1 | 5.87% |
| CN1CCC(=NNC(=O)CN(c2cccc(Cl)c2)S(C)(=O)=O)CC1 | 0.89% |
| NC(=O)C1=C[C@H](c2csc3ccccc23)C[C@H](OCc2ccc(CO)cc2)O1 | -0.65% |
| Cc1ccc(C(=O)NCC(=O)NCc2cc(=O)n(C)c(=O)n2C)cc1 | 1.88% |
| CC1(c2ccc3ccccc3c2)NC(=O)N(CC(N)=O)C1=O (stereo unspecified) | 3.94% |
| COc1ccccc1CNC(=O)CSc1nc(=O)n(Cc2ccncc2)c2c1CCC2 | 2.8% |
| O=C(O)C1CCCN1S(=O)(=O)c1ccc(Br)cc1 (stereo unspecified) | 3.81% |
| COc1ccccc1C(=O)N(C1=NC(C)CS1)c1ccc(Cl)cc1 (stereo unspecified) | -15.5% |
| O=C1CN(C(=O)c2ccccc2F)C(c2ccc(F)cc2)c2cc(F)ccc2N1 (stereo unspecified) | -11% |
| CC(C)COC(=O)n1c(=O)oc2ccc(S(=O)(=O)N3CCCCC3)cc21 | 0.62% |

| SMILES | activation |
| --- | --- |
| O=C(CCC1CCCN(Cc2ccc(O)c(Cl)c2)C1)NCc1ccccc1F (stereo unspecified) | 3.25% |
| O=[N+]([O-])c1ccc(CN2CC(N3CC=CC3)CS2(=O)=O)cc1 (stereo unspecified) | 0.5% |
| COC(=O)c1cn(C)c2ccc(S(=O)(=O)N3CC(C)CC(C)C3)cc2c1=O (stereo unspecified) | -6.76% |
| CCCc1cc(=O)[nH]c(SCC(=O)c2c(N)n(CC(C)C)c(=O)n(C)c2=O)n1 | -6.69% |
| Cc1cc(C)nc(NC(=O)Nc2ccccc2C(F)(F)F)n1 | 9.79% |
| COC(=O)COc1ccc2c(=O)c(Oc3ccccc3Br)coc2c1 | 46.5% (active) |
| O=C(NCCc1ccco1)c1nn(Cc2ccccc2)c(=O)c2ccccc12 | 41.3% (active) |
| COc1ccc(C2CC(c3ccccc3)=NN2C(=O)c2ccc(Cl)c([N+](=O)[O-])c2)cc1 (stereo unspecified) | 69.5% (active) |
| [O-][n+]1c2c(nn1-c1ccc(Cl)c(Cl)c1)-c1nonc1CC2 | 9.72% |
| Cc1nc(-c2ccc(Cl)cc2)sc1C1(C)CC(c2ccccc2F)=NO1 (stereo unspecified) | 2.63% |
| COc1ccc(CN2CC[C@H]3C=CC[C@@H](C(=O)N4CCOCC4)[C@H]3C2=O)cc1OC | 1.45% |
| O=C(c1ccc(F)c(S(=O)(=O)N2CCOCC2)c1)N(CCc1ccccc1)Cc1ccccc1 | -3.51% |
| CC1(C)Cc2nc3sc4c(SCC(=O)NC(c5ccccc5)c5ccccc5)ncnc4c3cc2CO1 | 52.8% (active) |
| C#CCOc1ccccc1/C=C1/C(=O)ON=C1C | 25.7% |
| O=C1CC[C@@H](COc2ccc3[nH]cc(-c4ccccc4)c3c2-c2ccccc2)N1 | 2.69% |
| C=CCOc1ccc(/C=N/NC(=O)C(C)Sc2ccccn2)cc1OCC (stereo unspecified) | 1.12% |
| O=C(CSc1nnc(-c2ccncc2)o1)Nc1cccc(Cl)c1 | -5.53% |
| O=C(Oc1ccc2c(c1)CCC2)N1CCOCC1 | 4.74% |
| Cc1[nH][nH]c(=O)c1C(c1ccc(-c2ccc(Cl)cc2)o1)c1c(C)[nH][nH]c1=O | 3.79% |
| C/C=C/c1ccc(OCCOc2ccc(C=O)cc2OC)c(OC)c1 | 3.2% |
